A selection: hits, their analogues and other compounds. The true share with any hit is near 3.2%.
p53 reactivator: qHTS assay for re-activators of p53 using a Luc reporter. H1299 p53-A138V BP100-luciferase reporter, luminescence, 24 h. Potency, µM (top dose mostly 92.2 µM), for the others: at the top dose activity change, positive = activation, usual class: activators. 320,000 tested, 0.063% active. AID 504706, 2011; further: potency means the concentration at half of the fitted maximal effect; % of control where 0% means no effect; nearly all actives have a fitted effect of over 45% in size
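p53-null H1299 cells stably carrying temperature-sensitive p53-A138V and a BP100-luciferase reporter were pinned with compounds (4-point, 1:5 series) and held 24 hrs at 37 deg C. Luminescence was read 10 min after detection reagent.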
Nrf2 block: Nrf2 qHTS screen for inhibitors; A549 ARE-Fluc reporter, luciferase luminescence, 18-24 h; Potency, µM (highest dose often 46 µM), inactives show top-dose activity change, negative = inhibition, hits mostly inhibitors; 360,000 tested, 2.1% active; AID 504444, 2011; further: potency means the concentration at half of the fitted maximal effect; on the % scale 0 is the no-effect control and ±100 the full control effect; nearly all actives have a fitted effect of over 60% in size
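Two sequential reads on A549 ARE_Fluc cells exposed to compound for 18-24 h: a CellTiter-Fluor fluorescence read for viability, then a luciferase luminescence read for Nrf2/ARE activity.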
A549 tox: Nrf2 qHTS screen for inhibitors: counterscreen for cytotoxicity; A549 ARE-Fluc cells, CellTiter-Fluor viability, 18-24 h; Potency, µM (highest dose often 46 µM), without a hit: at the highest dose activity change, negative = cytotoxicity, actives largely listed as inhibitors; 390,000 tested, 0.16% active; AID 504648, 2011; further: potency means the concentration at half of the fitted maximal effect; on the % scale 0 is the no-effect control and ±100 the full control effect
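Cytotoxicity counterscreen: CellTiter-Fluor fluorescence was measured in A549 ARE_Fluc cells after 18-24 h of compound exposure in a concentration series. The subsequent BugLite luminescent read reports ARE-luciferase activity.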
IL2 activator: qHTS of IL-2 Activators | 360,000 tested, 0.065% active | IL-2 activation reporter assay, cell-based qHTS; stimulated with anti-CD3/CD4/CD28 beads; in transgenic mouse T cells | activation, % (series mostly up to about 46 µM); in the data active means activation above about 50%; inconclusive means mostly about 30% to 49%; further: 0% is about no effect
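Unstimulated transgenic mouse T cells; 60-min compound exposure; bead-based TCR/CD4/CD28 stimulation; 18 h culture, 37 degrees C; dual fluorescence (EGFP, DsRed) plate cytometry.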
BRCA1 expr act: qHTS Assay to Identify Small Molecule Activators of BRCA1 Expression. MCF7-BRCA1-FFLuc reporter, luminescence, 48 h; response scale: scaled: vehicle 0%, 10 µM genistein 100%. Potency, µM (doses to about 46.1 µM), inactives show top-dose activation, usual class: activators. 380,000 tested, 1.1% active; further: potency means the concentration at half of the fitted maximal effect; nearly all actives have a fitted effect of over 80% in size
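First, MCF7-BRCA1-FFLuc cells (2000/well) attach for 2 h; next, compounds are pin-added and incubated 48 h at 37 °C; finally, luciferase reagent is added and luminescence read after 15 min.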
Nrf2 ARE act: qHTS of Nrf2 Activators; 410,000 tested, 0.31% active; AREc32 ARE-luciferase reporter (MCF7-derived line), luminescence, 24 h; AID 624171, 2012; Potency, µM (highest dose often 46.1 µM), inactives show at the highest dose activation, most hits filed as activators; further: potency means the concentration at half of the fitted maximal effect; % of control where 0% means no effect; nearly all actives have a fitted effect of over 65% in size
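Steps: seed AREc32_Fluc cells (1000/well, 5% FBS OPTI-MEM); incubate overnight at 37 deg C; add 23 nL compound; incubate 24 hr; add Steady-Glo; hold 30 min RT; read luminescence.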
* = called active by the depositor; [ ] = remark or other dose. Unless noted, the call rests on the fitted dose curve; in most records, active means well fitted curve in the direction sought with a large enough effect; inconclusive means small, poorly fitted or top-dose-only effect, or another doubt; inactive means no such curve, though single readings can be large; an effect the other way counts as inactive or inconclusive.

For CCCOc1ccc(C2c3c(-c4ccccc4O)n[nH]c3C(=O)N2Cc2ccncc2)cc1OCC (configuration not stated) the results were Nrf2 block -27%, A549 tox -3% and Nrf2 ARE act 0%.
`CCOc1ccc2nc(NC(=O)CS(=O)(=O)c3ccc(Cl)cc3)sc2c1` gave A549 tox -21% and Nrf2 ARE act -1%.
Screening O=C(/C=C/c1cccs1)Nc1cccnc1 returned p53 reactivator inconclusive, Nrf2 block inconclusive, A549 tox 1%, IL2 activator 1, BRCA1 expr act 11µM* and Nrf2 ARE act 8%.
COc1ccc(C(=O)NCCn2cc(SCc3cccc(F)c3)c3ccccc32)cc1OC was read as Nrf2 block 23µM*, A549 tox -16%, BRCA1 expr act -65% and Nrf2 ARE act -1%.
`O=S(=O)(c1ccc(Cl)cc1)N1CCN(S(=O)(=O)c2ccc3c(c2)OCCO3)CC1` gave Nrf2 block -3% and A549 tox -1%.
Screening O=C1/C(=C/c2cccs2)Cc2ccccc21 returned p53 reactivator 40µM*, Nrf2 block 2%, A549 tox -3%, IL2 activator 1, BRCA1 expr act inconclusive and Nrf2 ARE act inconclusive.
Screening COc1cc2c(cc1OC)C(C)N(C(=O)Nc1ccccc1)CC2 (configuration not stated) returned p53 reactivator 5%, Nrf2 block -15%, A549 tox -28%, IL2 activator -4, BRCA1 expr act -81% and Nrf2 ARE act 0%.
Screening Cc1cccc(NC(=O)c2cccnc2)c1C returned Nrf2 block -13%, A549 tox 2%, IL2 activator 1, BRCA1 expr act 10% and Nrf2 ARE act 0%.
Screening Cc1ccc(CONC(=O)c2ccc(Cl)cc2)cc1 returned p53 reactivator inconclusive, Nrf2 block 14%, A549 tox 9%, IL2 activator 1, BRCA1 expr act 8.9µM* and Nrf2 ARE act 0%.
Screening Cc1cc(OCC(=O)Nc2ccncc2)cc(C)c1Cl returned Nrf2 block 13µM*, A549 tox 1%, IL2 activator -1, BRCA1 expr act 11% and Nrf2 ARE act 2%.
Cc1ccc2cccc(NC(=S)NC(=O)c3ccccc3)c2n1 was read as p53 reactivator 4%, Nrf2 block -10%, A549 tox -18%, IL2 activator 0, BRCA1 expr act -62% and Nrf2 ARE act 4µM*.
O=C(NCc1ccco1)c1nc2ccccc2s1 was read as Nrf2 block inconclusive, A549 tox 0%[1.84 µM], IL2 activator -2, BRCA1 expr act inconclusive and Nrf2 ARE act 13µM*.
COc1ccccc1-n1c(=S)sc2c(=O)n(Cc3ccco3)c(SC)nc21 was read as p53 reactivator -3%, Nrf2 block 8.2µM*, A549 tox 2%, IL2 activator -3, BRCA1 expr act -65% and Nrf2 ARE act 0%.
CCOc1ccc(NS(=O)(=O)c2ccc(C(=O)N3CCCCC3)cc2)cc1 was read as p53 reactivator -7%, Nrf2 block inconclusive, A549 tox -4%, IL2 activator -2, BRCA1 expr act -20% and Nrf2 ARE act 0%.
Screening COc1cccc(C(=O)NC(=O)Nc2cc(C)on2)c1 returned p53 reactivator 6%, Nrf2 block inconclusive, A549 tox 3%, IL2 activator -1, BRCA1 expr act 7.9µM* and Nrf2 ARE act 1%.
For c1ccn2cc(CSC3=NCCS3)nc2c1 the results were p53 reactivator inconclusive, Nrf2 block 8%, A549 tox -1%, IL2 activator 1, BRCA1 expr act 6.3µM* and Nrf2 ARE act -1%.
For Cc1ccc(-c2nn(-c3ccccc3)cc2C=C2C(=O)CC(C)(C)CC2=O)cc1 the results were p53 reactivator -3%, Nrf2 block inconclusive, A549 tox -1%, IL2 activator 0, BRCA1 expr act 6.3µM* and Nrf2 ARE act 8%.
`CCOc1ncccc1C(=O)OCc1ccc(C(=O)OC)cc1` gave p53 reactivator inconclusive, Nrf2 block 13%, A549 tox 24%, IL2 activator 1, BRCA1 expr act inconclusive and Nrf2 ARE act 0%.
`COC(=O)c1cccc(NC(N)=S)c1` gave p53 reactivator 17%, Nrf2 block -4%, A549 tox 0%, IL2 activator 0, BRCA1 expr act 5% and Nrf2 ARE act 0%.
`Cc1cc(N/N=C/c2ccncc2)nc2ccccc12` gave p53 reactivator -2%, Nrf2 block inconclusive, A549 tox 4%, IL2 activator -1, BRCA1 expr act 5.6µM* and Nrf2 ARE act 11%.
`COc1ccc(/C=N/NC(=O)c2cccc([N+](=O)[O-])c2)cc1OC(=O)c1ccccc1` gave p53 reactivator 19%, Nrf2 block -13%, A549 tox -16%, IL2 activator 0, BRCA1 expr act -31% and Nrf2 ARE act 6%.
`CCOCCCNC(=O)c1ccc2c(c1)NC(=O)C(CS(=O)(=O)Cc1ccc(F)cc1Cl)N2` (configuration not stated) gave A549 tox 7% and Nrf2 ARE act 0%.
Screening CN(C)c1ccc(Nc2nc(-c3cccnc3)cs2)cc1 returned p53 reactivator 22%, Nrf2 block inconclusive, A549 tox 10%, IL2 activator 0, BRCA1 expr act -9% and Nrf2 ARE act -1%.
`COc1ccc(C(=O)OCC(=O)c2cc(OC)ccc2OC)c(OC)c1` gave p53 reactivator -5%, A549 tox 0%, IL2 activator 0, BRCA1 expr act 17% and Nrf2 ARE act 3%.
For N/C(=N\OC(=O)c1ccc2c(c1)OCO2)c1ccncc1 the results were p53 reactivator 14%, Nrf2 block inconclusive, A549 tox -6%, IL2 activator 0, BRCA1 expr act 4.5µM* and Nrf2 ARE act 0%.
Screening Cc1ccc(CNC(=O)NC2CCCCC2)cc1 returned p53 reactivator inconclusive, Nrf2 block inconclusive, A549 tox -2%, IL2 activator 1, BRCA1 expr act 10µM* and Nrf2 ARE act 0%.

Screening data (PubChem BioAssay)
